A selection: hits, their analogues and other compounds. The true share with any hit is near 5.7%.
ATXN2 expr inh: ATXN2 expression inhibition; HEK-293 ATXN2-luciferase reporter, luminescence, 24 h; Potency, µM (series often up to 57 µM), for inactives: at the top dose activity change, negative = inhibition, hits mostly inhibitors; hit rate 0.72% among 360,000; AID 1745845; note: potency is the fitted concentration of half-maximal effect; % is set by controls: 0 for no effect and ±100 for the full control effect; nearly all actives have a fitted effect of over 55% in size
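ATXN2-luciferase reporter cells (luciferase flanked by upstream and downstream ATXN2 gene portions) were treated 24 h at 37 °C with compounds at up to 57 uM. SteadyGlo luminescence gave expression; GF-AFC fluorescence gave viability.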
IL-1B inflam inh: inflammasome signaling inhibition, IL-1 beta readout; THP-1 LPS/ATP IL-1B secretion, AlphaLISA, 16 h; stronger effect = lower value; AID 743279; hit rate 4.7% among 360,000; activity change, % at 57.5 µM; in the data active = activity change below about -50%; inconclusive = mostly about -30% to -49%; note: % is set by controls: 0 for no effect and ±100 for the full control effect
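Secreted IL-1B measured by AlphaLISA bead assay after 16 h compound exposure of THP-1 cells; compounds (final up to 57.5 uM) added 1 h before LPS (250 ng/mL) and ATP (1.25 mM) stimulation; lower signal means less secretion.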
HepG2 tox: HepG2 cytotoxicity, counter-screen for TGF-b inhibitors; Potency, µM (top dose mostly 46.1 µM), without a hit: at the top dose activity change, negative = cytotoxicity, usual class: cytotoxic; hit rate 0.76% among 410,000; AID 588856; HepG2 CAGA-GFP viability, ATP luminescence, 18 h; note: potency is the fitted concentration of half-maximal effect
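HepG2 CAGA-GFP cells (1000/well, DMEM with 1% FBS) received compound, then TGF-beta at 500 pg/mL final, and were incubated 18 hours at 37 degrees C. Viability was read by CellTiter-Glo luminescence. Media-only wells were set as complete cell-killing and DMSO as no toxicity.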
TGFb SMAD3 inh: blocks TGF-b signaling | HepG2 CAGA-GFP TGF-b/SMAD3 reporter, GFP fluorescence, 18 h; TGF-beta stimulated, 500 pg/mL final | Potency, µM (series often up to 46.1 µM), inactives show at the top dose activity, negative = inhibition, usual class: inhibitors | hit rate 1.2% among 410,000 | AID 588855; note: potency is the fitted concentration of half-maximal effect; % is set by controls: 0 for no effect and ±100 for the full control effect; nearly all actives have a fitted effect of over 65% in size
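HEPG2 CAGA-GFP cells (1000/well, DMEM with 1% FBS) were pre-incubated 2 h at 37 degrees C, given compound by pin tool, then stimulated with TGF-beta at 500 pg/mL final for 18 h before per-cell GFP fluorescence imaging.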
S2 tox: reduces viability in counter-screen for ATXN expression inhibitors | S2 cells (HEK-293 line with an ATXN2-luciferase reporter) viability, CellTiter-Fluor protease fluorescence, 24 h | Potency, µM (doses to about 56.7 µM), usual class: cytotoxic | hit rate 0.49% among 400,000; note: potency is the fitted concentration of half-maximal effect; nearly all actives have a fitted effect of over 40% in size
Numbers without * were called inactive. Unless noted, calls come from the whole dose curve; as a rule, active = well fitted curve in the direction sought with a large enough effect; inconclusive = small, poorly fitted or top-dose-only effect, or another doubt; inactive = no such curve, though single readings can be large; an effect the other way counts as inactive or inconclusive.

How did COC(=O)[C@@]12C[C@@H](CC(=O)NCC3CCCCC3)C(=O)N(Cc3ccc4c(c3)OCO4)C1=CCC(C)(C)C2 do in these assays?
IL-1B inflam inh: -54.3*

What do the screens show for `CS(=O)(=O)CC[C@@H](C(=O)NCCc1ccccc1)N1Cc2ccccc2C1=O`?
ATXN2 expr inh: 0.7%; HepG2 tox: -15.2%; TGFb SMAD3 inh: 3.6%; S2 tox: inactive

How did Cc1ccc(C(=O)Nc2ccc3c(c2)CCC3)cc1 do in these assays?
ATXN2 expr inh: inconclusive; IL-1B inflam inh: inconclusive; HepG2 tox: -18.8%; TGFb SMAD3 inh: -10.6%; S2 tox: inactive

Results for CCOc1ccc(N2CC(c3nc4ccccc4n3CCOc3ccc(CC)cc3)CC2=O)cc1 (stereo not drawn) ?
ATXN2 expr inh: 15.2%; HepG2 tox: -6.1%; TGFb SMAD3 inh: inconclusive; S2 tox: inactive

Results for Cc1nc(-c2ccc(Cl)cc2)sc1CCNC(=O)c1ccco1 ?
ATXN2 expr inh: -15.5%; HepG2 tox: -21.1%; TGFb SMAD3 inh: inconclusive; S2 tox: inactive

What do the screens show for `O=c1[nH]c(CCl)nc2cc(-c3ccc(F)cc3)sc12`?
ATXN2 expr inh: inconclusive; IL-1B inflam inh: -102.1*; HepG2 tox: 11.2µM*; TGFb SMAD3 inh: inconclusive; S2 tox: inactive

How did CCc1ccc(NC(=O)CC2C(=O)N(c3cccc(C)c3)C(=O)N2CCC(C)C)cc1 (stereo not drawn) do in these assays?
HepG2 tox: -23.8%; TGFb SMAD3 inh: inconclusive

Results for CC(Sc1nc(N(C)C)nc(N2CCOCC2)n1)C(=O)Nc1ccccc1 (stereo not drawn) ?
ATXN2 expr inh: -10.7%; IL-1B inflam inh: 9.5; HepG2 tox: -10.1%; TGFb SMAD3 inh: 5.2%; S2 tox: inactive

What do the screens show for `COc1ccc(OC)c(/C=C/c2[nH]c(=O)[nH]c(=O)c2[N+](=O)[O-])c1`?
ATXN2 expr inh: 8.7%; IL-1B inflam inh: -59.0*; HepG2 tox: 2.8%; TGFb SMAD3 inh: 8.1%; S2 tox: inactive

What do the screens show for `CN(C)CCN(C(=O)c1ccc(S(=O)(=O)N2CCc3ccccc32)cc1)c1nc2ccc(F)cc2s1`?
ATXN2 expr inh: 6.5%; IL-1B inflam inh: -21.3; HepG2 tox: -5.3%; TGFb SMAD3 inh: -4.4%; S2 tox: inactive

Results for COc1ccc(Br)cc1CN(C)C(=O)CNC(=O)c1ccc2ccccc2c1 ?
ATXN2 expr inh: -24.0%; IL-1B inflam inh: -75.4*; HepG2 tox: -2.3%; TGFb SMAD3 inh: -1.8%; S2 tox: inactive

How did CCOC(=O)c1ccc(NC(=O)CC(C)n2nc(C)cc2C)cc1 (stereo not drawn) do in these assays?
ATXN2 expr inh: 7.6%; HepG2 tox: -4.7%; TGFb SMAD3 inh: -22.0%; S2 tox: inactive

Results for COc1ccc(-c2nc3c(c(=O)[nH]c(=O)n3Cc3ccccc3)n2CCO)cc1 ?
ATXN2 expr inh: -1.3%; IL-1B inflam inh: 50.5; HepG2 tox: -16.8%; TGFb SMAD3 inh: -15.6%; S2 tox: inactive

What do the screens show for `O=C(/C=C\c1ccco1)Oc1cccc2cccnc12`?
IL-1B inflam inh: -165.4*; HepG2 tox: -74.0%; TGFb SMAD3 inh: 3.16µM*; S2 tox: inactive

How did CCN(c1ccc(C)cc1C)S(=O)(=O)c1nnc(NC(=O)c2ccccc2OC)s1 do in these assays?
HepG2 tox: -33.9%; TGFb SMAD3 inh: -1.4%

Results for COc1cc2[nH]c(=O)n(Cc3ccc(C(=O)N4CCN(c5cc(Cl)ccc5C)CC4)cc3)c(=O)c2cc1OC ?
ATXN2 expr inh: -7.4%; HepG2 tox: -19.8%; TGFb SMAD3 inh: 7.0%; S2 tox: inactive

How did Cc1cccc(C2CC3(CC(C)(C)NC(=S)N3)Oc3cc(O)ccc32)c1 (stereo not drawn) do in these assays?
ATXN2 expr inh: inconclusive; IL-1B inflam inh: -73.3*; HepG2 tox: -12.7%; TGFb SMAD3 inh: -17.4%; S2 tox: inactive

Results for O=C1c2cccc3cc([N+](=O)[O-])cc(c23)C(=O)N1CC1CCCO1 (stereo not drawn) ?
ATXN2 expr inh: -22.1%; IL-1B inflam inh: -72.5*; HepG2 tox: -17.9%; TGFb SMAD3 inh: 4.2%

How did O=C(N/N=C/c1c(F)cccc1Cl)c1ccc(Cn2cc(Br)cn2)o1 do in these assays?
ATXN2 expr inh: 5.4%; IL-1B inflam inh: inconclusive; HepG2 tox: -19.2%; TGFb SMAD3 inh: -15.9%; S2 tox: inactive

How did COc1ccc(-c2c3c(=O)n(C)c(=O)n(C)c3cn2-c2ccc(O)cc2)cc1 do in these assays?
ATXN2 expr inh: 3.6%; IL-1B inflam inh: -55.0*; HepG2 tox: 0.4%; TGFb SMAD3 inh: -2.8%; S2 tox: inactive

Screening results as filed in PubChem.
